Test results reported in PubChem BioAssay (EPA / NIEHS).
Inconclusive results are not listed. The source made the active and inactive calls. The calls were made as follows: active = hit-call score of the fitted dose curve at least 0.9, where 1 is the maximum; inconclusive = response in the unintended direction; inactive = score below 0.9.

molecular target: human CYP2C9, CYP2C9 (gene 1559) (UniProt P11712); assay: NVS_ADME_hCYP2C9: NovaScreen (NVS) CYP450-related Enzyme Activity (ADME) Assay for human CYP2C9 (AID 2283108)
Sequence (P11712 whole entry, looked up): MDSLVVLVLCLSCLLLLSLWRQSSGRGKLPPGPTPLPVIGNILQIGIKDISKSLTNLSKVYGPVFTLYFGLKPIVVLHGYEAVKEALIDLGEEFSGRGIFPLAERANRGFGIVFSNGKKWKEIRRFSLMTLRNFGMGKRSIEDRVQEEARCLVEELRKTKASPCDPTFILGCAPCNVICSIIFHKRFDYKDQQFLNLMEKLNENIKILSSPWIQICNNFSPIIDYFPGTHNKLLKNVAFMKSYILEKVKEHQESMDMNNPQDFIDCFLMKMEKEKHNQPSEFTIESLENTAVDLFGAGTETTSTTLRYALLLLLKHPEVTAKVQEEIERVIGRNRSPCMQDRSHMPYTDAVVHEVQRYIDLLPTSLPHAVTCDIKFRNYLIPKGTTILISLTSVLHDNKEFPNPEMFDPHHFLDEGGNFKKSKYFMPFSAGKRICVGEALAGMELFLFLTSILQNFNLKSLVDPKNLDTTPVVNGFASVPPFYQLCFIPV
Experimental: NVS_ADME_hCYP2C9 is a biochemical, single-readout assay that uses extracted gene-proteins from SF9 in a cell-free assay. Measurements were taken 0.75 hour after chemical dosing in a 96-well plate.NVS_ADME_hCYP2C9 is one of one assay component(s) measured or calculated from the NVS_ADME_hCYP2C9 assay. It is designed to make measurements of enzyme activity, a form of enzyme reporter, as detected with fluorescence intensity signals by Fluorescence technology.Data from the assay component NVS_ADME_hCYP2C9 was analyzed into 1 assay endpoint. This assay endpoint, NVS_ADME_hCYP2C9, was analyzed in the positive analysis fitting direction relative to Acetonitrile as the negative control and baseline of activity. Using a type of enzyme reporter, loss-of-signal activity can be used to understand changes in the enzymatic activity as they relate to the gene CYP2C9. Furthermore, this assay endpoint can be referred to as a primary readout, because this assay has produced multiple assay endpoints where this one serves a enzymatic activity function. To generalize the intended target to other relatable targets, this assay endpoint is annotated to the cyp intended target family, where the subfamily is xenobiotic metabolism.
Binding assays used specific radioligands (tritiated, iodinated) with non-radioactive competitive displacement ligands in agonist or antagonist protocols (as indicated) and various reference compounds and inhibitors to titrate specific binding to receptors and transporters. Most enzyme assays (CYPs, kinases, phosphatases, proteases, HDACs) used recombinant protein and specific substrates (fluorescence mostly, some colorimetric and radioactive) and inhibitors, followed by a biochemical separation of substrate and product. All assays for the biochemical HTS were initially run in duplicate at a single concentration (10 uM for CYP450 assays and 25 uM for all others). […] Each assay was run with positive and negative controls, and concurrent controls on every plate. The follow-up (secondary) screen tested active chemical-pairs in concentration series, as well as a few additional assays not tested in the primary screen, some selected negative inactives, and several cases re-run in the concentration series for confirmatory purposes.

Row | SMILES | outcome | AC50
1 | CCCOC(=O)c1cc(O)c(O)c(O)c1 | inactive | 
2 | CC(C)(c1cc(Br)c(O)c(Br)c1)c1cc(Br)c(O)c(Br)c1 |  | 2.93 µM (active)
3 | CCOC(=O)O[C@H](C)OC(=O)c1ccc2c(c1)cc(C(=O)NC1CCN(C(C)C)CC1)n2Cc1cc(-c2ccc(Cl)s2)on1 |  | 15.4 µM (active)
4 | CCN(Cc1cccnc1)C(=O)c1cccc(Cl)c1[C@]1(C)C(=O)N(Cc2ccc(OC)cc2OC)c2ccc(Cl)cc21 |  | 2.28 µM (active)
5 | CN(C)C(=O)C1(N2CCCCC2)CCN(CC[C@@]2(c3ccc(Cl)c(Cl)c3)CN(C(=O)c3ccccc3)CCO2)CC1 |  | 1.17 µM (active)
6 | CC(C)(O)c1ccc(CNC(=O)c2cccnc2Oc2ccc3nonc3c2)cc1 |  | 13 µM (active)
7 | COc1cc(C(=O)NC2CCN(C)CC2)ccc1Nc1ncc2c(n1)N(C1CCCC1)CC(F)(F)C(=O)N2C |  | 6.56 µM (active)
8 | CCCCOC(=O)c1ccc(O)cc1 |  | 7.15 µM (active)
9 | O=C1c2ccccc2C(=O)N1CCc1noc(-c2ccc(CN3CCCCCC3)s2)n1 |  | 5.62 µM (active)
10 | CCN(CC)C(=O)c1cc(S(=O)(=O)Cc2ccccc2)c(N2CCC(c3ccccc3)CC2)cc1N(CC)CCN(C)C |  | 12.5 µM (active)
11 | CCCCOC(=O)CC(CC(=O)OCCCC)(OC(C)=O)C(=O)OCCCC | inactive | 
12 | CCN(Cc1cccc(S(=O)(=O)O)c1)c1ccc(C(=C2C=CC(=[N+](CC)Cc3cccc(S(=O)(=O)O)c3)C=C2)c2ccccc2S(=O)(=O)[O-])cc1 |  | 4.22 µM (active)
13 | CCCCCCCCOC(=O)c1cc(O)c(O)c(O)c1 |  | 7.75 µM (active)
14 | Clc1ccccc1C(c1ccccc1)(c1ccccc1)n1ccnc1 |  | 0.585 µM (active)
15 | NCc1cccc(C2CCN(C(=O)c3ccc(C#Cc4ccccc4F)o3)CC2)c1 |  | 0.112 µM (active)
16 | CN(C[C@@H](CC[N+]12CCC(C3CCCCC3)(CC1)CC2)c1ccc(Cl)c(Cl)c1)C(=O)c1cc(C(F)(F)F)cc(C(F)(F)F)c1 |  | 7.68 µM (active)
